Screening data from PubChem BioAssay.
Rows were chosen to be rich in hits. Some 3.4% of all compounds tested hit in one or more screens of this group.
TEAD-YAP inh – TEAD-YAP interaction inhibition, primary screen, TEAD-YAP interaction inhibitor project, luminescence, HEK-TIYL cells. TEAD-Gal4/YAP UAS-luciferase luminescence. inhibition, % at 9.12 µM. hit rate 1.4% among 640,000. AID 1259422, 2018; in the data active = inhibition above about 32%;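 also: 0% = median of test compound wells and 100% = reference inhibitor wells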
FBW7 act – FBW7 E3 ligase activators, primary screen, biochemical, AlphaScreen, human. AID 1259310, 2017. F-box/WD repeat-containing protein 7 (Homo sapiens), Q969H0. hit rate 0.13% among 650,000. normalized activity (activation), % at 26.1 µM. AlphaScreen FBW7–phospho-cyclin E peptide binding, activator screen; in the data active = normalized activity above about 1.9%;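 also: purified mutant Fbw7 with reduced substrate affinity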
Target sequence (Q969H0 whole entry, looked up): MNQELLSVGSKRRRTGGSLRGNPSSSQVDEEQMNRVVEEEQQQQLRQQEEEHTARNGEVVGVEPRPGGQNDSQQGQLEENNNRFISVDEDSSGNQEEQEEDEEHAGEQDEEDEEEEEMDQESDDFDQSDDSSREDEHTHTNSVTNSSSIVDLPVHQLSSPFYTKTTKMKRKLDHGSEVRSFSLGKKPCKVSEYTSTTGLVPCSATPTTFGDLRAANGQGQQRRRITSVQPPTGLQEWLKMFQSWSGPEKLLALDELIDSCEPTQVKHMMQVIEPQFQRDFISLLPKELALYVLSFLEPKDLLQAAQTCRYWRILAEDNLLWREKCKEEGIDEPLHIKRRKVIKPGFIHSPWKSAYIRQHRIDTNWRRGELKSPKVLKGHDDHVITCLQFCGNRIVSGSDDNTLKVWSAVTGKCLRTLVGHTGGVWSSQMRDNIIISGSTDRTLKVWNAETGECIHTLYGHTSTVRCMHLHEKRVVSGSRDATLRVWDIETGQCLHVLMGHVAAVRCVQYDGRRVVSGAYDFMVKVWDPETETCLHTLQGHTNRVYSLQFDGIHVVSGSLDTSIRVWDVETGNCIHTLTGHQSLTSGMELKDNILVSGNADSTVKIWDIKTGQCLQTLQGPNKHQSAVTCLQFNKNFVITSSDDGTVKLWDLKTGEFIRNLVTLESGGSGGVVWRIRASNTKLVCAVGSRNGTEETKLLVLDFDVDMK
MITF primary – MITF inhibitors, primary screen, biochemical, AlphaScreen, human | AlphaScreen MITF homodimerization, bead proximity signal | inhibition, % at 2.6 µM | hit rate 0.91% among 650,000; in the data active = inhibition above about 50%;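 also: 0% = vehicle wells with protein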
GPR151 activ – activators of human GPR151, primary screen, cell-based, PathHunter beta-arrestin, luminescence. G-protein coupled receptor 151 (Homo sapiens), Q8TDV0. PathHunter beta-arrestin GPR151 cells. activation, % at 11.2 µM. hit rate 1% among 650,000; in the data active = activation above about 4.9%;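 also: 0% = median of compound wells and 100% = cells with positive control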
MITF confirm – MITF inhibitors, retest of hits, confirmation, biochemical, AlphaScreen, triplicate; shares compounds with MITF primary; AlphaScreen MITF homodimerization, biotin/His-MITF beads; inhibition, % at 2.6 µM; hit rate 16% among 4,700;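 active = inhibition above a cutoff derived from the DMSO control wells, cut at about 28% in these data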;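 also: 0% = MITF dimer wells with DMSO only; inhibitors lower the bead chemiluminescence by keeping MITF from dimerizing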
AlphaScreen DR – AlphaScreen optical interference compounds, dose response, counter-screen, biochemical, HTS | shares compounds with MITF primary | AlphaScreen optical interference counterscreen, cell-free | IC50, µM | hit rate 6% among 480 | AID 1259373, 2018; call rule not given here
AS interf ctr – AlphaScreen optical interference compounds, counter-screen for MITF inhibitor project, biochemical, triplicate. AID 1259376, 2018. hit rate 7.6% among 4,700. shares compounds with MITF primary. inhibition, % at 2.6 µM. LysRS AlphaScreen counterscreen, signal interference;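 active = inhibition above a cutoff derived from the DMSO control wells, cut at about 30% in these data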
Active calls of the source: *; . = not tested or not shown.

SMILES | TEAD-YAP inh | FBW7 act | MITF primary | GPR151 activ | MITF confirm | AS interf ctr | others
CN1CCN(CCNC(=O)c2ccnc(-n3ncc4cc(Nc5cccc(F)c5)ccc43)c2)CC1 | 9 | 0 | 4 | 3 | . | .
Cc1ccc(OCCN2CC(C)OC(C)C2)c([N+](=O)[O-])c1 (configuration not stated) | -1 | 0 | 76* | -2 | 16 | -5
COc1cc2nc(Nc3cccc(N(C)C)c3)nc(Nc3ccc(N4CCOCC4)cc3)c2cc1OC | 5 | 0 | 14 | 0 | . | .
CCOC(=O)C1=C(C)NC(=O)NC1c1cc(Br)c(OCc2ccccc2)c(OC)c1 (configuration not stated) | -4 | 0 | 22 | 1 | . | .
Cc1nnc2c(Nc3ccccc3N3CCCCC3)nc3ccccc3n12 | -4 | 0 | 2 | 0 | . | .
Cc1cc(Cl)c(OCCN2CCOCC2)c(Cl)c1 | -7 | 0 | 61* | -1 | -1 | 2
Cc1c(C(=O)Nc2ccc(Oc3ccccc3)cc2)sc2ncn(CC(=O)N3CC(C)CC(C)C3)c(=O)c12 (configuration not stated) | 5 | 0 | 4 | 3 | . | .
C=CCc1cccc(Cl)c1OCCN1CCNCC1 | 7 | 0 | 56* | 0 | -14 | -2
CC1CCCC(N2CCN(Cc3ccccc3[N+](=O)[O-])CC2)C1 (configuration not stated) | 0 | 0 | 82* | 0 | 2 | -2
Cc1ccc(NC(=O)C2C3C=CC4(O3)C2C(=O)N(C2CCC(C)CC2)C4C(=O)NC2CCCCC2)cc1 (configuration not stated) | -1 | 1 | 6 | -1 | . | .
OC(CNCCNc1cccc2ccccc12)COCc1ccc(Cl)cc1 (configuration not stated) | -2 | 0 | 53* | -1 | -5 | 1
O=C1CCCC2=C1C(c1cccc(O)c1)Nc1ccc(C(=O)c3ccccc3)cc1N2 (configuration not stated) | 20 | 0 | 15 | -1 | . | .
COCCOCC(O)CN1CCN(c2ccc(C)cc2)CC1 (configuration not stated) | -7 | 0 | 52* | 1 | 4 | 1
Clc1ccc(CN2CCC(N3CCCCC3)CC2)cc1 | -2 | 0 | -12 | 1 | . | .
Cc1cc(C)cc(C(=O)O/N=C(\N)c2cccnc2)c1 | -10 | 0 | 56* | 0 | -20 | -2
Cc1cccc(C(C)(C)C)c1OCCOCCN1CCOCC1 | -3 | 0 | 30 | 3 | . | .
COCCn1c(/C=C/c2ccccc2)nc2ccccc21 | -50 | 1 | 3 | -3 | . | .
COc1ccccc1/C=C/CN1CCN(CCOCCO)CC1 | 18 | 0 | 54* | 1 | -2 | -4
O=c1[nH]c(-c2ccco2)nc2sc3c(c12)CCCC3 | -28 | 0 | 81* | -1 | 69* | -13 | AlphaScreen DR=>9.7
CC1(Cc2cccc(C#N)c2)C(=O)Nc2ccc(F)cc21 (configuration not stated) | 2 | 0 | -4 | 5 | . | .
N#Cc1ccc(NC(=O)COC(=O)c2ccc(F)cc2)cc1 | 2 | 0 | 4 | -1 | . | .
COc1ccc(S(=O)(=O)N2CCN(Cc3ccncc3)CC2)cc1 | -3 | 0 | 69* | -1 | -2 | 0
O=C(CSc1ccc(F)cc1)N1CC(c2nc3ccccc3[nH]2)C1 | 5 | 0 | 60* | 0 | 6 | 14
COc1ccc(S(=O)(=O)NC(CSCC(=O)Nc2cc(C)cc(C)c2)C(=O)O)cc1 (configuration not stated) | -12 | 0 | -11 | 0 | . | .
N#CCSC1=Nc2ccccc2C2=NC(Cc3c[nH]c4ccccc34)C(=O)N12 (configuration not stated) | -11 | 0 | 7 | 1 | . | .
SMILES | TEAD-YAP inh | FBW7 act | MITF primary | GPR151 activ | MITF confirm | AS interf ctr | others
O=C(CC(Nc1ccc(F)cc1)C(=O)O)c1ccccc1 (configuration not stated) | -5 | 0 | -11 | 2 | . | .
COCCNC(=O)C(=O)NC(C)c1ccccc1 (configuration not stated) | -10 | 0 | -1 | 2 | . | .
CCc1ccc(N2C(=O)C(Cl)=C(NC3CCCCC3)C2=O)cc1 | -4 | 0 | 64* | 2 | -5 | 6
COC(=O)c1ccc(-n2c(C)cc(C(=O)CN3CCOCC3)c2C)cc1 | -8 | 0 | 3 | -1 | . | .
COc1cccc(C2CC(=O)N3CN(c4ccccc4)CSC3=C2C#N)c1 (configuration not stated) | -2 | 0 | 8 | 0 | . | .
O=C(CSCC(=O)N1CCCCC1)Nc1nc(-c2cccs2)cs1 | -5 | 0 | 10 | -1 | . | .
COc1cccc(N2C(=O)CC(Sc3nc(C)c4cc(C)c(C)cc4n3)C2=O)c1 (configuration not stated) | -1 | 0 | 13 | 0 | . | .
CCOC(=O)CC1C(C(=O)OCC)=[N+]([O-])OC1C(=O)OCC (configuration not stated) | 0 | 0 | 64* | 0 | 22 | 19
c1ccc2c(CN3CCN(C4C5CC6CC(C5)CC4C6)CC3)c[nH]c2c1 (configuration not stated) | 2 | 0 | 65* | 0 | -6 | 2
CC(C)COc1ccc2c(c1)Sc1ccccc1N2CCN(C)C | 3 | 0 | 54* | 1 | 21 | 20
O=[N+]([O-])c1ccccc1S(=O)(=O)N1CCN(Cc2cccc(F)c2)CC1 | 0 | 0 | 56* | 0 | 8 | 14
COc1cc(OC)cc(C(=O)N2CCN(Cc3ccc(C(F)(F)F)cc3)CC2)c1 | 6 | 0 | 52* | 0 | 21 | 13
C=CCc1ccccc1OCCOCCN1CCCCC1 | 2 | 0 | 79* | -2 | 11 | 25
CCN1CCN(CCOc2ccc(C)cc2C)CC1 | 4 | 0 | 78* | 0 | -6 | -2
CCCCCN(CCCCC)CC(=O)Nc1cc(C)nc2ccccc12 | -1 | 0 | 74* | 1 | -2 | 3
Cc1cc(NC(=O)CN2CCC(Cn3c(C)nc4ccccc43)CC2)no1 | 39* | 0 | 79* | -1 | 11 | 14
O=[N+]([O-])c1cccc(CN2CCC(N3CCCCCC3)CC2)c1 | 1 | 1 | 67* | 3 | 2 | 6
C=CCn1c(SCC(=O)NC(=O)NCCC)nc2scc(-c3cccs3)c2c1=O | 11 | 0 | 0 | -1 | . | .
O=[N+]([O-])c1ccccc1S(=O)(=O)N1CCN(Cc2cccs2)CC1 | -4 | 0 | 55* | 1 | 9 | 13
c1ccc(Nc2nc(Nc3ccncn3)nc3c2ncn3-c2ccsc2)cc1 | -61 | 0 | 1 | 3 | . | .
CC(=O)c1ccc(S(=O)(=O)N(C2=NCCCS2)c2ccc(F)cc2)cc1 | -8 | 0 | -14 | 0 | . | .
CN1C(=S)SC(C)(C)C1/[N+]([O-])=C/c1cccs1 (configuration not stated) | -8 | 0 | -12 | -1 | . | .
CCn1c2ccccc2c2cc(CN3CCN(Cc4cc(OC)c(OC)c(OC)c4)CC3)ccc21 | 1 | 1 | 61* | -1 | 1 | 2
